Growth data for 33 compounds are collected here from PubChem BioAssay (NCI).

Compounds without any hit were thinned out: in the full panel of roughly 83,000, 20% have a hit.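 Each cell line was grown in a 96-well plate and treated with one concentration of compound for 48 hours. Values below 10 were considered active.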 A number with no mark means an inactive call. The source made the active and inactive calls.

The assay concerns SK-MEL-28 melanoma. In words: NCI-60 one-dose screen, 48 h (100 = growth as untreated, 0 = no growth, -100 = all killed). The settings on record: 10 µM unless noted.
Turning to `Cn1cc(-c2csc(-c3ccc(Cl)cc3)n2)c2cccnc21`, the growth was -63.9% [100 µM] (active).
In the case of `COc1cc(-c2nc(SCCC(C)C)nc(Nc3ccccc3Cl)c2C#N)cc(OC)c1OC` it was 98.8%.
For the compound `CCn1c(=S)[nH]c2c(=O)n(C)c(=O)n(C)c21`, the growth is 109%.
For the compound `c1ccc(CNc2c3ccccc3nc3ccccc23)cc1`, the growth is 85.5%.
In the case of `COCCn1c(-c2csc(-c3cn(C)c4ccc(OC)cc34)n2)cc2cccnc21` it was 85.1%; in that of `CCOC(=O)CSc1ncnc2c1c(-c1ccccc1)c(-c1ccccc1)n2-c1ccc(C)cc1`, 87.6%; in that of `COc1cc2oc(-c3cccc(NC(=O)c4cccc(Br)c4)c3)cc(=O)c2c(OC)c1OC`, 71.1%.
The result for `Cc1ccc(Cl)cc1Nc1nc(C(F)(F)F)ccc1C(=O)N/N=C/c1cccnc1` reads 39.9%; that for `Cn1c(=O)c2c(nc(NC3=NS(=O)(=O)c4ccccc43)n2CC(=O)N2CCc3ccccc32)n(C)c1=O`, 105%.
The result for `Cc1cccc(Cl)c1NC(=O)c1ccc2nc(NC(=O)NCCN(C)C)sc2c1` reads 87.6%.
Turning to `CCOC(=O)c1c(C)nc2c(c1N)CC(=O)N2Cc1cc(F)cc(Cl)c1`, the growth was 105%.
In the case of `COC(C(=O)[C@@H](O)[C@@H](C)O)[C@@H]1Cc2cc3cc(O[C@H]4C[C@@H](O[C@H]5C[C@@H](O)[C@H](O)C(C)O5)[C@H](O)C(C)O4)cc(O)c3c(O)c2C(=O)[C@H]1O[C@H]1C[C@@H](O[C@H]2C[C@@H](O[C@H]3C[C@@H](OC)[C@H](O)C(C)O3)[C@@H](O)C(C)O2)[C@H](O)C(C)O1` (stereo partly drawn) it was 30.7%.
With `CN([O-])c1nc(N(C)[O-])nc(N2CCOCC2)n1.CN([O-])c1nc(N(C)[OH2+])nc(N2CCOCC2)n1.[Fe+3]`, the growth is -26.4% [100 µM] (active).
On to `CCOP(=O)(OCC)c1nc(-c2ccccc2)oc1NCc1cccnc1`, for which the growth is 113%.
The result for `CCn1c(SCC(=O)c2ccc(Br)cc2)nnc1-c1ccncc1` reads 109%; that for `CCCCNc1ccc(C#N)c(OCCN(CC)CC)c1`, 101%; that for `N#Cc1c(-c2ccc(Cl)cc2)nc(NN=Cc2cccc(O)c2)nc1N1CCOCC1`, 77.1%.
The result for `CS(=O)(=O)Nc1cc(-c2ccc3ncnc(Nc4c(Cl)ccc5c4OCO5)c3c2)cnc1Cl` reads -6.42% (active).
In the case of `Fc1cccc(CNc2c3ccccc3nc3ccccc23)c1F` it was 96.9%.
For `COC(=O)CNC(=O)[C@H](Cc1ccccc1)NCc1ccncc1`, the growth was 114%.
The result for `O=C(NCCCN1CCOCC1)c1cccc(N2C(=O)/C(=C/c3ccc(F)cc3)SC2=S)c1` reads 104%; that for `O=[N+]([O-])/C(=C/C=C/c1ccccc1)c1ccccc1`, 12.6%.
In the case of `Cn1cc(-c2csc(-c3c[nH]c4ccc(Br)cc34)n2)c2cnccc21` it was -93.6% (active); in that of `C=C(C)[C@@H]1CC[C@]2(C(=O)N3CCN(C)CC3)CC[C@]3(C)[C@H](CC[C@@H]4[C@@]5(C)CC(=C/c6ccncc6)/C(=N/O)C(C)(C)[C@@H]5CC[C@]43C)[C@@H]12`, 96.4%; in that of `COc1cc(N2C(=O)[C@H](O)C2c2ccc(SC)cc2)cc(OC)c1OC` (stereo partly drawn), 67.1%.
For the compound `CCCCC(=O)c1ccco1`, the growth was 103%.
In the case of `C=C(C)[C@@H]1CC[C@]2(C)[C@H](CC=C3[C@@H]4[C@H](C)[C@@H](C)CC[C@]4(CO)CC[C@]32C)[C@@]1(C)CCCN` it was -35.3% (active); in that of `COc1ccc2[nH]cc(-c3nc(-c4c[nH]c5ccncc45)cs3)c2c1`, -88.5% (active).
In the case of `Oc1ccc(CN2CCC(N3CCCCC3)CC2)c2cccnc12` it was 33.4%; in that of `CC(C)(C)c1cc(-c2nc3ccc(N4CCN(S(C)(=O)=O)CC4)cc3[nH]2)cc(C(C)(C)C)c1O`, 94.3%; in that of `COc1ccc2c(c1)c(-c1noc(C(=O)c3cn(C)c4ccc(Br)cc34)n1)cn2C`, 117%.
The result for `C[C@H](NC(=O)[C@@H](C)N)[C@H](Oc1ccc2c(cnn2-c2ccc(F)cc2)c1)c1ccc2c(c1)OCCO2` reads -66.7% (active); that for `C=C(C)[C@@H]1CC[C@]2(C(=O)O)CC[C@]3(C)[C@H](CC[C@@H]4[C@@]5(C)C[C@@H](Cc6cn(CCO[C@@H]7O[C@H](COC(C)=O)[C@H](OC(C)=O)[C@H](OC(C)=O)[C@H]7OC(C)=O)nn6)[C@H](O)C(C)(C)[C@@H]5CC[C@]43C)[C@@H]12`, 76.5%.
